Columns and labels:
[1] = tested on: Vero E6 infected with SARS-CoV-2; assay: morphology score (similarity to uninfected cells); higher = more like uninfected cells; conditions: 24 h
[2] = tested on: Vero E6 infected with SARS-CoV-2; assay: SARS-CoV-2 infection rate relative to infected DMSO; higher = more infection, active = 60 or less; conditions: 24 h

| Compound | morphology score [1] | SARS-CoV-2 infection rate [2] |
| --- | --- | --- |
| O=C(N[C@H]1CCN(C(=O)c2cc(C(F)(F)F)cc(C(F)(F)F)c2)[C@H](Cc2ccc(Cl)cc2)C1)c1ccnc2ccccc12 (10 µM) | 0.195 | 81.5% (inactive) |
| Cc1c(O)cccc1C(=O)N[C@@H](CSc1ccccc1)[C@H](O)CN1C[C@H]2CCCC[C@H]2C[C@H]1C(=O)NC(C)(C)C [nelfinavir] (10 µM) | 0.722 | 47.5% (active) |
| CC(C)(C)S(=O)(=O)N[C@H]1CC[C@H](C(=O)Nc2ccc(C(F)(F)F)cn2)CC1 [velneperit] (10 µM) | -0.0103 | 115% (inactive) |
| N[C@H](C(=O)O)[C@H](O)c1ccc(O)c(O)c1 [droxidopa] (10 µM) | -0.0971 | 122% (inactive) |
| CCOC(=O)c1c(/C(C#N)=C\N)c2ccc(Cl)c(Cl)c2n1C (10 µM) | -0.0335 | 105% (inactive) |
| C=C1CCN([C@H](C)[C@](O)(Cn2cncn2)c2ccc(F)cc2F)CC1 [efinaconazole] (10 µM) | 0.162 | 92% (inactive) |
| Cc1ccc(NC(=O)CCCCCC(=O)Nc2ccccc2N)cc1 (0.833333 µM) | -0.0538 | 103% (inactive) |
| CC/C=C\C/C=C\C/C=C\C/C=C\C/C=C\C/C=C\CCC(=O)OCC [doconexent-ethyl-ester] (10 µM) | 0.193 | 88.5% (inactive) |
| CCCCC1CCC(c2nc(-c3ccncc3)no2)CC1 (stereo not drawn) (10 µM) | -0.00672 | 104% (inactive) |
| Cn1c(COc2ccc(CC3SC(=O)NC3=O)cc2)nc2ccccc2c1=O (stereo not drawn) [balaglitazone] (10 µM) | -0.114 | 111% (inactive) |
| COc1ccc(C(=O)Nc2c(Cl)cncc2Cl)cc1OC1CCCC1 [piclamilast] (10 µM) | 0.363 | 107% (inactive) |
| Nc1ccc(S(=O)(=O)c2ccc(N)cc2)cc1 [dapsone] (10 µM) | -0.179 | 99.5% (inactive) |
| O=C1CC[C@@]2(O)[C@H]3Cc4ccc(O)c5c4[C@@]2(CCN3CC2CC2)[C@H]1O5 (10 µM) | -0.0472 | 106% (inactive) |
| CCOC(=O)C1=CCCC[C@H]1S(=O)(=O)Nc1ccc(F)cc1Cl [resatorvid] (10 µM) | 0.0683 | 99.5% (inactive) |
| C=C[C@@H]1C[C@]1(NC(=O)[C@@H]1C[C@@H]2CN1C(=O)[C@H](C(C)(C)C)NC(=O)O[C@@H]1C[C@H]1CCCCCc1nc3ccc(OC)cc3nc1O2)C(=O)NS(=O)(=O)C1CC1 [grazoprevir] (10 µM) | 0.0897 | 109% (inactive) |
| CCN[C@H]1C[C@H](C)S(=O)(=O)c2sc(S(N)(=O)=O)cc21 [dorzolamide] (10 µM) | 0.0923 | 100% (inactive) |
| O=C(OCCN1CCCCC1)c1c[nH]c2ccccc12 (10 µM) | 0.0285 | 102% (inactive) |
| CNc1cc(OC)c(C(=O)NC2CCN(Cc3ccccc3)C2C)cc1Cl (stereo not drawn) [nemonapride] (10 µM) | 0.642 | 36.5% (active) |
| Cc1nc2n(c(=O)c1CCN1CCC(c3noc4cc(F)ccc34)CC1)CCCC2O (stereo not drawn) [paliperidone] (10 µM) | 0.08 | 108% (inactive) |
| O=C(O)[C@H]1CCCN(CCC=C(c2ccccc2)c2ccccc2)C1 (racemic) (10 µM) | 0.0757 | 88.5% (inactive) |

| Compound | morphology score [1] | SARS-CoV-2 infection rate [2] |
| --- | --- | --- |
| Cc1ccc(-c2ccc(C)cn2)nc1 [abametapir] (10 µM) | 0.0247 | 106% (inactive) |
| CN1c2c([nH]c(N)nc2=O)NC[C@@H]1CNc1ccc(C(=O)N[C@@H](CCC(=O)O)C(=O)O)cc1 [metafolin] (10 µM) | 0.0144 | 115% (inactive) |
| Cn1ncnc1[C@H]1c2n[nH]c(=O)c3cc(F)cc(c23)N[C@@H]1c1ccc(F)cc1 [talazoparib] (0.833333 µM) | -0.223 | 113% (inactive) |
| CCCC(=O)Nc1ccc(OCC(O)CNC(C)C)c(C(C)=O)c1 (stereo not drawn) [acebutolol] (10 µM) | -0.0282 | 113% (inactive) |
| c1ccc(OCc2ccc(CCCN3CCOCC3)cc2)cc1 [fomocaine] (10 µM) | -0.0235 | 106% (inactive) |
| N#Cc1nn(-c2c(Cl)cc(C(F)(F)F)cc2Cl)c(N)c1[S+]([O-])C(F)(F)F (stereo not drawn) [fipronil] (10 µM) | 0.0672 | 102% (inactive) |
| COC(=O)N[C@H](C(=O)N1CCC[C@H]1c1ncc(-c2ccc(-c3ccc(-c4cnc([C@@H]5CCCN5C(=O)[C@@H](NC(=O)OC)C(C)C)[nH]4)cc3)cc2)[nH]1)C(C)C [daclatasvir] (10 µM) | 0.0693 | 90.5% (inactive) |
| COC(=O)/C=C/c1cccc(N(Cc2ccc(-c3ccc(N(C)C)cc3)cc2)C(=O)C2CCCCC2)c1 [fexaramine] (10 µM) | 0.272 | 86% (inactive) |
| CS(=O)(=O)CCNCc1nc(-c2ccc3ncnc(Nc4ccc(OCc5cccc(F)c5)c(Cl)c4)c3c2)cs1 (10 µM) | -0.294 | 116% (inactive) |
| NC(CO)C(=O)NNCc1ccc(O)c(O)c1O (stereo not drawn) [benserazide] (10 µM) | -0.102 | 96.5% (inactive) |
| S=C(S)N1CCCC1 [pyrrolidine-dithiocarbamate] (0.833333 µM) | 0.106 | 98% (inactive) |
| CC(C)c1ccccc1S(=O)(=O)c1cc(N)c2ncccc2c1[N+](=O)[O-] (10 µM) | 0.225 | 95.5% (inactive) |
| O=C1C(=O)N(Cc2ccc(Cl)c(Cl)c2)c2ccccc21 [apoptosis-activator-II] (10 µM) | 0.0389 | 104% (inactive) |
| O=C1NCCN1CCN1CCC(c2cn(-c3ccc(F)cc3)c3ccc(Cl)cc23)CC1 [sertindole] (0.833333 µM) | -0.0791 | 106% (inactive) |
| CN1C(CSCC(F)(F)F)Nc2cc(Cl)c(S(N)(=O)=O)cc2S1(=O)=O (stereo not drawn) [polythiazide] (10 µM) | 0.2 | 100% (inactive) |
| COc1cccc(C2(O)CCCCC2CN(C)C)c1 (stereo not drawn) (10 µM) | 0.17 | 104% (inactive) |
| C[C@]12CCC(=O)C=C1CC[C@@H]1[C@@H]2CC[C@@]2(C)[C@H]1CC[C@]2(O)C(=O)CO [cortodoxone] (10 µM) | 0.0341 | 98% (inactive) |
| Cc1ccc(Nc2c(F)cccc2Cl)c(CC(=O)O)c1 [lumiracoxib] (10 µM) | 0.182 | 109% (inactive) |
| Cc1cccc(-c2[nH]c(C(C)(C)C)nc2-c2ccc3nccnc3c2)n1 (10 µM) | -0.0319 | 100% (inactive) |
| CCC(C)(C)C(=O)C(=O)N1CCC[C@H]1C(=O)OCCCc1cccnc1 (10 µM) | -0.0394 | 116% (inactive) |

| Compound | morphology score [1] | SARS-CoV-2 infection rate [2] |
| --- | --- | --- |
| O=C(Nc1ccncc1)C(=O)c1cn(Cc2ccc(Cl)cc2)c2ccccc12 [indibulin] (0.833333 µM) | -0.246 | 124% (inactive) |
| CC(C)[C@H](NS(=O)(=O)c1ccc(-c2ccc(Br)cc2)cc1)C(=O)O (10 µM) | -0.0577 | 107% (inactive) |
| COC(=O)[C@@]12OC[C@]34[C@H]([C@@H](O)[C@@H]1O)[C@@]1(C)CC(=O)C(O)=C(C)[C@@H]1C[C@H]3OC(=O)[C@H](OC(=O)/C=C(\C)C(C)C)[C@@H]24 [bruceantin] (0.833333 µM) | -0.0265 | 109% (inactive) |
| COc1ccc(C(=O)NCc2cccnc2)cc1C(=O)NCc1cccnc1 [picotamide] (10 µM) | -0.08 | 115% (inactive) |
| O=Nc1c(-c2c(O)[nH]c3cc(Br)ccc23)[nH]c2ccccc12 [GSK-3-inhibitor-IX] (0.833333 µM) | -0.0517 | 67% (inactive) |
| CC(C)n1nc(C#Cc2ccccc2)c2c(N)ncnc21 (10 µM) | 0.471 | 69.5% (inactive) |
| O=C(/C=C/c1ccc2c(c1)OCO2)N1CCCCC1 [ilepcimide] (10 µM) | 0.197 | 95.5% (inactive) |
| CCCCC/C=C\C=C\CCCCCCCCC(=O)O [trans-10,cis-12-conjugated-linoleic-acid] (10 µM) | 0.0778 | 104% (inactive) |
| Cn1cc(C2=C(c3cn(C4CCN(Cc5ccccn5)CC4)c4ccccc34)C(=O)NC2=O)c2ccccc21 [enzastaurin] (10 µM) | -0.0103 | 112% (inactive) |
| CCC[S+]([O-])c1ccc2[nH]c(NC(=O)OC)nc2c1 (stereo not drawn) [albendazole-oxide] (10 µM) | 0.034 | 110% (inactive) |
| Cc1ccc([N+](=O)[O-])cc1S(=O)(=O)N(C)C (10 µM) | 0.0445 | 97% (inactive) |
| CCNC(=O)[C@@H]1CCCN1C(=O)[C@H](CCCNC(=N)N)NC(=O)[C@H](CC(C)C)NC(=O)[C@@H](C)NC(=O)[C@H](Cc1ccc(O)cc1)NC(=O)[C@H](CO)NC(=O)[C@H](Cc1c[nH]c2ccccc12)NC(=O)[C@H](Cc1cnc[nH]1)NC(=O)[C@@H]1CCC(=O)N1 [alarelin] (10 µM) | -0.246 | 114% (inactive) |
| CC(=O)N1N=C(c2ccc(N)cc2)c2cc3c(cc2C[C@H]1C)OCO3 [talampanel] (10 µM) | -0.0668 | 104% (inactive) |
| COc1cc(Nc2ncc3c(n2)-c2ccc(Cl)cc2C(c2c(F)cccc2OC)=NC3)ccc1C(=O)O [alisertib] (0.833333 µM) | 0.272 | 112% (inactive) |
| Cc1cccc(-c2n[nH]cc2-c2ccc3ncccc3n2)n1 [repsox] (10 µM) | 0.188 | 97% (inactive) |
| O=C(CCc1ccc(O)cc1)c1c(O)cc(O)cc1O [phloretin] (10 µM) | 0.241 | 104% (inactive) |
| Cc1cc(C(N)=O)ccc1-n1c(CCC(=O)O)ccc1-c1ccc(-n2ccnc2)cc1 (10 µM) | 0.066 | 89% (inactive) |
| Nc1c(-c2cccc(C(F)(F)F)c2)nsc1C(=O)O [amflutizole] (10 µM) | 0.00564 | 108% (inactive) |
| O=C(C(c1ccccc1)c1ccccc1)N1CCN(CC(O)COc2cccc3ncccc23)CC1 (stereo not drawn) [dofequidar] (10 µM) | 0.14 | 89.5% (inactive) |

— the supplement of paper PMC13380429
